Records with an inconclusive call do not appear. Unmarked numbers belong to inactive results. Activity calls are given as the source filed them. Unless noted, calls follow the shape of the dose curve; as a rule, active = well fitted curve in the direction sought with a large enough effect in the repeat runs; inconclusive = weak or mixed curves; inactive = no such curve, though single readings can be large; an effect the other way counts as inactive or inconclusive.

Test [1] is described as follows: qHTS assay to identify small molecule antagonists of the vitamin D receptor (VDR) signaling pathway - cell viability counter screen (AID 743225). Also: % is scaled to controls: 0 for no effect and ±100 for the full control effect; nearly all actives have a fitted effect of over 50% in size. Put shortly: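 Cytotoxicity toward the VDR-bla HEK 293T line was scored by ATP-based CellTiter-Glo luminescence, read in the wells already used for the beta-lactamase readout after 16 h compound treatment under 3 nM 1-alpha,25-dihydroxyvitamin D3 stimulation.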

A short description of test [2]: qHTS assay to identify small molecule agonists of the NFkB signaling pathway (AID 1159509; active = well fitted curve in the direction sought with a large enough effect in the signal ratio in the repeat runs, not every such curve was filed as active; the % refers to the signal ratio; also: series mostly up to about 61 µM; % is scaled to controls: 0 for no effect and ±100 for the full control effect). Put shortly:
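Readout: FRET fluorescence, 405 nm excitation, 460/530 nm emission; beta-lactamase expression disrupts FRET. Cells: ME-180 stably carrying NF-kB-driven bla reporter. Compound exposure 5 hr, 37 C, 5% CO2.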

Test [3] is described as follows: qHTS assay to identify small molecule agonists of the NFkB signaling pathway - cell viability counter screen (AID 1159515; calls by dose curve; also: series mostly up to about 61 µM; % is scaled to controls: 0 for no effect and ±100 for the full control effect; nearly all actives have a fitted effect of over 55% in size). The procedure, abridged:
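Plate 2,000 NFkB-bla ME-180 cells/well; incubate overnight. Add compounds, 5 hr at 37 C. Add FRET substrate, 1.5 hr RT. Add CellTiter-Glo, 30 min RT; read luminescence.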

Test [4] in a line: qHTS assay to identify small molecule agonists of the endoplasmic reticulum stress response signaling pathway (AID 1159516; active = well fitted activation curve with a large enough effect in the signal ratio in the repeat runs, not every such curve was filed as active; the % refers to the signal ratio; also: % is scaled to controls: 0 for no effect and ±100 for the full control effect). Put shortly: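 Beta-lactamase expression from the ER stress response element in HeLa reporter cells is quantified with the LiveBLAzer B/G FRET substrate, read at 405 nm excitation after 2 hr at room temperature, following 5 hr compound treatment at 37 C.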

Test [5] in a line: qHTS assay to identify small molecule agonists of the endoplasmic reticulum stress response signaling pathway - cell viability counter screen (AID 1159517; calls by dose curve; also: series mostly up to about 61 µM; % is scaled to controls: 0 for no effect and ±100 for the full control effect; nearly all actives have a fitted effect of over 50% in size). Put shortly:
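Cytotoxicity of test compounds toward ESRE-bla HeLa cells was assessed after 5 hr exposure. The luminescent CellTiter-Glo signal was measured 30 min after reagent addition.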

Test [6] can be described thus: qHTS assay to identify small molecule antagonists of the retinoid-related orphan receptor gamma (ROR-gamma) signaling pathway - cell viability counter screen (AID 1159520). Also: % is scaled to controls: 0 for no effect and ±100 for the full control effect; nearly all actives have a fitted effect of over 50% in size. The procedure, abridged:
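Tet-on ROR gamma CHO cells (1,000/well) were plated 4 hr, given compounds in DMSO for 2 hr at 37 C, then induced with 1 uM final doxycycline for 16 hr. Viability was read as ATP by CellTiter-Glo luminescence after 30 min.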

Test [7] can be described thus: qHTS assay to identify small molecule agonists of the AP-1 signaling pathway (AID 1159526; calls by dose curve; also: % is scaled to controls: 0 for no effect and ±100 for the full control effect).
Test [8] addresses Retinoic acid receptor RXR-alpha (Homo sapiens) (UniProt P19793). Description: qHTS assay to identify small molecule agonists of the RXR signaling pathway (AID 1159527; calls by dose curve; also: % is scaled to controls: 0 for no effect and ±100 for the full control effect; nearly all actives have a fitted effect of over 35% in size). The procedure, abridged: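 Reporter activation is measured as beta-lactamase activity via FRET substrate cleavage (emission 460/530 nm) in HEK 293T cells expressing an RXR-alpha-driven bla construct, following 16 hr compound exposure at 37 C.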

A short description of test [9]: qHTS assay to identify small molecule agonists of the RXR signaling pathway - cell viability counter screen (AID 1159529). Also: series mostly up to about 77 µM; % is scaled to controls: 0 for no effect and ±100 for the full control effect; nearly all actives have a fitted effect of over 50% in size. Put shortly: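 Tox21 10K compounds were tested for cytotoxicity against GeneBLAzer RXR-alpha HEK 293T cells grown in 2% charcoal-stripped FBS. Exposure lasted 16 hr at 37 C, 5% CO2; viability read by CellTiter-Glo luminescence.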
The nature of test [10]: qHTS assay to identify small molecule antagonists of the retinoid acid receptor (RAR) signaling pathway - cell viability counter screen (AID 1159551). Also: % is scaled to controls: 0 for no effect and ±100 for the full control effect; nearly all actives have a fitted effect of over 35% in size. The procedure, abridged: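 Viability of C3RL4 cells is quantified from ATP by luminescence after 6 h treatment at 37 C with compounds and 1 uM retinol.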
Test [11] is described as follows: qHTS assay to identify small molecule antagonists of the retinoic acid receptor (RAR) signaling pathway (AID 1159552). Put shortly: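 Overnight-plated C3RL4 reporter cells get compound, then retinol to 1 uM final; plates sit 6 hr at 37 C, 5% CO2. A luciferase reagent is added and light output recorded after 30 min at room temperature.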
The nature of test [12]: qHTS assay to identify small molecule agonists of the retinoic acid receptor (RAR) signaling pathway (AID 1159553). Also: potency is read from the fitted curve at half-maximal effect. Put shortly: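 Compounds dissolved in DMSO were pinned onto C3RL4 cells seeded the previous day, and plates were held 6 hr at 37 C. RARE-driven luciferase output was then read by luminescence.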
The nature of test [13]: qHTS assay to identify small molecule antagonists of the estrogen related receptor (ERR) signaling pathway from Tox21 library - cell viability counter screen (AID 1224834). Also: % is scaled to controls: 0 for no effect and ±100 for the full control effect; nearly all actives have a fitted effect of over 30% in size. The procedure, abridged: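 In this quantitative HTS format, ERR cells receive compounds in DMSO and are incubated for 17.5 h at 37 C. Live-cell protease activity is then detected with CellTiter-Fluor.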

Test [14] is described as follows: qHTS assay to identify small molecule agonists of the AP-1 signaling pathway - cell viability counter screen (AID 1159525; calls by dose curve; also: nearly all actives have a fitted effect of over 55% in size). The procedure, abridged:
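Each titration point was normalised to DMSO and tetra n-octyl ammonium bromide controls. The read was Cell Titer Glo luminescence after 30 min at RT, following 5 h compound exposure of ME-180 AP-1-bla cells at 37 °C.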

Test [15] is described as follows: qHTS assay to identify small molecule antagonists of the estrogen related receptor signaling pathway with the pleiotropic PPARgamma coactivator (PGC) cell viability counter screen (AID 1224822;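 also: series mostly up to about 46 µM; viability read after 17.5 h compound exposure; % is scaled to controls: 0 for no effect and ±100 for the full control effect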). The procedure, abridged: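 Viable cell signal (CellTiter-Fluor, 30 min, 37 C/5% CO2) was measured in PGC/ERR cells after a 17.5 h compound incubation.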
Test [16] deals with Nuclear receptor ROR-gamma (Homo sapiens) (UniProt P51449). Description: qHTS assay to identify small molecule antagonists of the retinoid-related orphan receptor gamma (ROR-gamma) signaling pathway (AID 1159521). The procedure, abridged:
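Readout: ONE-Glo luciferase luminescence, 30 min at room temperature. System: Tet-on RORγ CHO, RORE-LUC. Sequence: compound 2 h, doxycycline 1 uM final, 16 h at 37 C.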

Sequence of Retinoic acid receptor RXR-alpha (Homo sapiens) (P19793 whole entry, looked up): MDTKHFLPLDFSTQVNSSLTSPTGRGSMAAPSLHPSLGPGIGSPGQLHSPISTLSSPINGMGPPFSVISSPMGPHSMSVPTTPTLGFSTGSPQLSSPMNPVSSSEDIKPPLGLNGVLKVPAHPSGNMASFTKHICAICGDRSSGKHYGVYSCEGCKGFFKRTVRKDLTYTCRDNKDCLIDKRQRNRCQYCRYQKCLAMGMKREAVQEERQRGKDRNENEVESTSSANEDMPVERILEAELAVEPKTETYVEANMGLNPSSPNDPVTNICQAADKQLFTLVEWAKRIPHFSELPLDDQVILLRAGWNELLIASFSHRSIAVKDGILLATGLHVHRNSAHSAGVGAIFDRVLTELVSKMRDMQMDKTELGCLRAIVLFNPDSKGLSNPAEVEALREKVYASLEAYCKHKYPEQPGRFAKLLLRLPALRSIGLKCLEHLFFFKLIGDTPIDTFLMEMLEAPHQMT

For the molecule `C[C@@H]1CN(c2c(F)c(N)c3c(=O)c(C(=O)O)cn(C4CC4)c3c2F)C[C@H](C)N1`, the Potency entry in [1] and in test [12] was “inactive” in each case. Further, the molecule was called inactive in test [2], in test [3], in test [4] and in [5]. In [6], the activity, negative = cytotoxicity was 2.26% [at 19 µM]. Further, the activation in test [7] is -6.27% [at 15.8 µM]; in test [8] it was 12.8% [at 15.8 µM]. For the same molecule, the activity change, negative = cytotoxicity in test [9] is 8.39% [at 15.8 µM]; in test [10], 2.38% [at 19 µM]. The activity, negative = inhibition in [11] is 6.27% [at 19 µM]. Besides, the viability change, negative = cytotoxic in [13] was -1.89% [at 19 µM].

For `CCCNC(C)C(=O)Nc1c(C)csc1C(=O)OC` (centres undefined), the Potency result in [1], in test [6], in test [7], in test [8], in [9] and in [11] was “inactive” in each case. The Potency entry in test [12] and in test [13] was “inactive” each time. The call in test [2], in [3], in [4], in test [5] and in test [10] was inactive.

Consider `CC/C=C\CCOC(=O)C(C)C`, for which the Potency entry in test [1], in [6], in test [7], in [8], in test [11] and in [12] was “inactive” throughout. Besides, the Potency result in test [13] was “inactive”. The outcome in test [2], in test [3], in test [4], in [5], in [14] and in test [10] was inactive.

In the case of `CC1(C)S[C@@H]2[C@H](NC(=O)C(C(=O)O)c3ccccc3)C(=O)N2[C@H]1C(=O)O` (some centres undefined), the Potency entry in [1], in [6], in test [7], in [8], in test [9] and in test [11] was “inactive” in each case. Also, the Potency result in test [13] was “inactive”. Moreover, the molecule was classed as inactive in [2], in test [3], in test [4], in test [5] and in [10].

As to `O=C(O)c1cccc(Cl)c1Cl`, the Potency result in test [1], in test [6], in [7], in test [8], in [11] and in [13] was “inactive” each time. The call in test [2], in test [3], in test [4], in test [5], in [14] and in test [10] was inactive.

As to `CC/C=C\CCOC(=O)CCCCC`, the molecule was called inactive in [2], in test [3], in [4], in test [5] and in [10]. Moreover, the Potency result in [6], in test [7], in [8], in test [9], in test [11] and in test [12] was “inactive” throughout.

Take `N#Cc1ccc(C(c2ccc(C#N)cc2)n2cncn2)cc1`: the Potency result in test [1], in test [6], in test [7], in [8], in test [9] and in test [11] was “inactive” each time. Besides, the Potency result in test [12] and in test [13] was “inactive” each time. Further, the result in [2], in test [3], in [4], in test [5] and in [10] was inactive.

For `CCCCC(=O)O[C@]1(C(=O)CO)[C@H](C)C[C@H]2[C@@H]3CCC4=CC(=O)C=C[C@]4(C)[C@@]3(F)[C@@H](O)C[C@@]21C`, the Potency result in [1], in test [6], in test [7], in test [8], in test [9] and in [11] was “inactive” each time. Besides, the Potency result in test [12] and in test [13] was “inactive” throughout. The result in test [2], in test [3], in test [4], in test [5] and in [10] was inactive.

`Cc1nnc(SCC2=C(C(=O)O)N3C(=O)[C@@H](NC(=O)Cn4cnnn4)[C@H]3SC2)s1`: the molecule was classed as inactive in test [2], in test [3], in [4], in test [5], in test [10] and in [15]. In addition, the Potency result in test [6], in test [7], in test [8], in test [9], in test [11] and in test [12] was “inactive” each time. In test [13], the Potency entry was “inactive”.

In the case of `COc1cc2c(cc1N)oc1ccccc12`, the Potency entry in [1], in test [6], in test [16], in test [7], in test [11] and in [13] was “inactive” throughout. In addition, the molecule was classed as inactive in test [2], in test [3], in test [5] and in test [10]. For the same molecule, the Potency in test [12] is 12.5 µM (active).

The values are drawn from PubChem BioAssay (Tox21).
